These results are taken from the supplement of paper PMC7695840.

The structures appear in SMILES notation. Where a name gives a salt, the structure may show the parent alone.

For this assay, the system named is Staphylococcus aureus MW2 delta-mecA (mecA-). As to the kind of experiment: normalized GFP fluorescence (growth of mecA- strain) (fraction of control range); higher = more growth of mecA- strain. The conditions noted are these: compound concentration: 150 uM; cefoxitin: subinhibitory; fluorescent label: GFP. In short, it runs like this:
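Pre-induced S. aureus MW2 cells carrying the gene (DsRed) and deletion cells lacking it (GFP) were combined 1:1 in LB containing a subinhibitory antibiotic dose set each day, then dispensed at 5 µL/well onto 150 μM compound (1.5% DMSO) in 1536-well plates as a single replicate. After 20 h at 37 °C and 90% humidity without shaking, DsRed (540/590) and GFP (485/520) were read. Each channel was scaled per plate between the medians of the single-strain controls, and plates with high untreated ratios and rows with DsRed/GFP >10 were excluded.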
`Nc1nc(NC2CC2)c2ncn([C@H]3C=C[C@@H](CO)C3)c2n1`: the “normalized GFP fluorescence” value came to 0.288.
In the case of `C1CCN2C[C@@H]3C[C@@H](CN4CCCC[C@@H]34)[C@H]2C1`, the “normalized GFP fluorescence” value came out at 0.334.
Turning to `CCN1CC(CCN2CCOCC2)C(c2ccccc2)(c2ccccc2)C1=O` (stereo not given), the “normalized GFP fluorescence” value is 0.294.
`COC1=CC(=O)C[C@@H](C)[C@]12Oc1c(Cl)c(OC)cc(OC)c1C2=O`: the “normalized GFP fluorescence” value is 0.227.
With `O=C(OOC(=O)c1ccccc1)c1ccccc1` the figure was 0.437; with `N[C@@H](Cc1ccc(O)c(O)c1)C(=O)O`, 0.506.
With `O=C(O)CCCC[C@@H]1SC[C@@H]2NC(=O)N[C@@H]21` the figure was 0.414; with `COc1ccc2[nH]c([S+]([O-])Cc3ncc(C)c(OC)c3C)nc2c1` (stereo not given), 0.481; with `C1N2CN3CN1CN(C2)C3`, 0.209.
With `CCN(CC)CCOC(=O)c1ccc(N)cc1` the figure was 0.335; with `NS(=O)(=O)c1cc(C(=O)O)c(NCc2ccco2)cc1Cl`, 0.306.
With `Cc1cc2c(s1)Nc1ccccc1N=C2N1CCN(C)CC1`, the “normalized GFP fluorescence” value was 0.695.
With `CC[C@]12C=CCN3CC[C@@]4(c5cc([C@@]6(C(=O)OC)C[C@@H]7C[C@@H](C(C)(F)F)CN(Cc8c6[nH]c6ccccc86)C7)c(OC)cc5N(C)[C@H]4[C@@](O)(C(=O)OC)[C@@H]1OC(C)=O)[C@@H]32` [Vinflunine Tartrate] the figure was 0.315; with `CN[C@@H]1[C@H](O[C@H]2[C@H](O[C@H]3[C@H](O)[C@@H](O)[C@H](N=C(N)N)[C@@H](O)[C@@H]3N=C(N)N)O[C@@H](C)[C@]2(O)C=O)O[C@@H](CO)[C@H](O)[C@H]1O`, 0.752.
As to `O=C(NC(Cc1cc(=O)[nH]c2ccccc12)C(=O)O)c1ccc(Cl)cc1` (stereo not given) [Rebamipide], the “normalized GFP fluorescence” value is 0.175.
With `O=C(OCc1ccccc1)c1ccccc1` the figure was 0.269.
Turning to `CC1(C)O[C@@H]2C[C@H]3[C@@H]4CCC5=CC(=O)CC[C@]5(C)[C@@]4(F)[C@@H](O)C[C@]3(C)[C@]2(C(=O)CCl)O1`, the “normalized GFP fluorescence” value was 0.195.
With `Cc1c2oc3c(C)ccc(C(=O)N[C@@H]4C(=O)N[C@H](C(C)C)C(=O)N5CCC[C@H]5C(=O)N(C)CC(=O)N(C)[C@@H](C(C)C)C(=O)O[C@@H]4C)c3nc-2c(C(=O)N[C@@H]2C(=O)N[C@H](C(C)C)C(=O)N3CCC[C@H]3C(=O)N(C)CC(=O)N(C)[C@@H](C(C)C)C(=O)O[C@@H]2C)c(N)c1=O` the figure was -0.00268.
Then `NC(=O)c1cn(Cc2c(F)cccc2F)nn1` [Rufinamide (Banzel)], with 0.199; and `CCCCCCOC(=O)NC(=N)c1ccc(NCc2nc3cc(C(=O)N(CCC(=O)OCC)c4ccccn4)ccc3n2C)cc1`, with 0.00832; and `CC(C)(CO)[C@@H](O)C(=O)NCCCO`, with 0.406.
With `COC(=O)Nc1nc2cc(Sc3ccccc3)ccc2[nH]1` the figure was 0.378; with `NS(=O)(=O)c1cc(C2(O)NC(=O)c3ccccc32)ccc1Cl` (stereo not given), 0.344; with `c1ccc(CN(CC2=NCCN2)c2ccccc2)cc1`, 0.974.
Take `CN(C)CCC[C@@]1(c2ccc(F)cc2)OCc2cc(C#N)ccc21`: the “normalized GFP fluorescence” value worked out at 0.12.
With `Cc1[nH]c(=O)c(C#N)cc1-c1ccncc1` the figure was 0.476.
With `CNC(C)C1CCC(N)C(OC2C(N)CC(N)C(OC3OCC(C)(O)C(NC)C3O)C2O)O1` (stereo not given) the figure was 0.397.
Then `COc1cc2c(cc1OC)C(=O)C(CC1CCN(Cc3ccccc3)CC1)C2` (stereo not given), with 0.341; and `Cc1cc(NS(=O)(=O)c2ccc(N)cc2)no1`, with 0.0197; and `CN1CCC(OC(c2ccccc2)c2ccccc2)CC1`, with 0.0847.
Turning to `Cc1ncc(CO)c(CO)c1O`, the “normalized GFP fluorescence” value was found to be 0.208.
On to `CC(=O)OCC(=O)[C@@]1(O)CC[C@H]2[C@@H]3CCC4=CC(=O)CC[C@]4(C)[C@H]3[C@@H](O)C[C@@]21C`, for which the “normalized GFP fluorescence” value turned out to be 0.58.
With `OCc1ccccc1O` the figure was 0.351; with `COCCc1ccc(OCC(O)CNC(C)C)cc1` (stereo not given), 0.861.
Then `CCc1nc(N)nc(N)c1-c1ccc(Cl)cc1`, with 0.211; and `CCCCCCCN(CC)CCCC(O)c1ccc(NS(C)(=O)=O)cc1` (stereo not given) [Ibutilide fumarate], with 0.723; and `N=C(N)N1CCc2ccccc2C1`, with 0.353.
Then `CC[N+](C)(C)Cc1ccccc1Br`, with 0.178.
Regarding `C=CC[C@@H]1/C=C(\C)C[C@H](C)C[C@H](OC)[C@H]2O[C@@](O)(C(=O)C(=O)N3CCCC[C@H]3C(=O)O[C@H](/C(C)=C/[C@@H]3CC[C@@H](O)[C@H](OC)C3)[C@H](C)[C@@H](O)CC1=O)[C@H](C)C[C@@H]2OC`, the “normalized GFP fluorescence” value stood at 0.0654.
Consider `CC(=O)OCC(=O)[C@@]1(O)CC[C@H]2[C@@H]3CCC4=CC(=O)CC[C@]4(C)[C@@]3(F)[C@@H](O)C[C@@]21C`, for which the “normalized GFP fluorescence” value came to 0.287.
